Reference: the supplement of paper PMC6555819

Tests used:
Assay in all cases: PBM binding z-score (relative to random genomic background probes); higher = stronger binding; sequences stand for … in GC…GCGATTGACAGCGTAGAATGAAGG
[1] = test system: FXR:RXRa (NR concentration 270 nM, RXRa partner concentration 90 nM)
How it was run: (§1)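 Antibodies against each partner of ligand-free nuclear receptor dimers (one per run) detected binding on custom Agilent 4×180K protein-binding microarrays after 1 h incubation. The double-stranded probes had 34-nt variable regions carrying direct-repeat seeds, single-nucleotide variants, half-site ablations and random human genomic background sequences. Binding z-scores, from regression-normalized fluorescence, use the random background probes as reference.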

[2] = test system: LXRa:RXRa (NR concentration 270 nM, RXRa partner concentration 90 nM)
How it was run: as §1

[3] = test system: LXRa homodimer (NR concentration 270 nM)
How it was run: as §1

[4] = test system: LXRb:RXRa (NR concentration 270 nM, RXRa partner concentration 90 nM)
How it was run: as §1

[5] = test system: LXRb homodimer (NR concentration 270 nM)
How it was run: as §1

[6] = test system: PPARa:RXRa (NR concentration 270 nM, RXRa partner concentration 90 nM)
How it was run: as §1

[7] = test system: PPARg:RXRa (NR concentration 180 nM, RXRa partner concentration 90 nM)
How it was run: as §1

[8] = test system: PPARg:RXRa 270nM:90nM, anti-RXR (NR concentration 270 nM, RXRa partner concentration 90 nM)
How it was run: as §1

[9] = test system: PPARg:RXRa 30nM:10nM, anti-RXR (NR concentration 30 nM, RXRa partner concentration 10 nM)
How it was run: as §1

[10] = test system: PPARg:RXRa 90nM:30nM, anti-RXR (NR concentration 90 nM, RXRa partner concentration 30 nM)
How it was run: as §1

[11] = test system: PPARg:RXRa DBDmut IVT, anti-RXR (DBD mutation: RXRa K156A/R161A, NR concentration 270 nM, RXRa partner concentration 90 nM)
How it was run: as §1

[12] = test system: PPARg:RXRa IVT, anti-PPARg (NR concentration 270 nM, RXRa partner concentration 90 nM)
How it was run: as §1

[13] = test system: PPARg DBDmut:RXRa IVT, anti-PPARg (DBD mutation: PPARg1 K132A/R137A, NR concentration 270 nM, RXRa partner concentration 90 nM)
How it was run: as §1

[14] = test system: PPARg DBDmut IVT, anti-PPARg (DBD mutation: PPARg1 K132A/R137A, NR concentration 270 nM)
How it was run: as §1

[15] = test system: PPARg homodimer (NR concentration 180 nM)
How it was run: as §1

[16] = test system: PXR:RXRa (NR concentration 270 nM, RXRa partner concentration 90 nM)
How it was run: as §1

[17] = test system: PXR homodimer (NR concentration 270 nM)
How it was run: as §1

[18] = test system: RARa:RXR (NR concentration 270 nM, RXRa partner concentration 90 nM)
How it was run: as §1

[19] = test system: RARa homodimer (NR concentration 270 nM)
How it was run: as §1

[20] = test system: RARb:RXRa (NR concentration 270 nM, RXRa partner concentration 90 nM)
How it was run: as §1

Row | Sequence | PBM binding z-score [1] | PBM binding z-score [2] | PBM binding z-score [3] | PBM binding z-score [4] | PBM binding z-score [5] | PBM binding z-score [6] | PBM binding z-score [7] | PBM binding z-score [8] | PBM binding z-score [9] | PBM binding z-score [10] | PBM binding z-score [11] | PBM binding z-score [12] | PBM binding z-score [13] | PBM binding z-score [14] | PBM binding z-score [15] | PBM binding z-score [16] | PBM binding z-score [17] | PBM binding z-score [18] | PBM binding z-score [19] | PBM binding z-score [20]
1 | TCTAGTTGGTCACGGAGGTCACAGACGACGGGTA | 3.38 | 3.46 | 1.88 | 3.32 | 0.321 | 4.34 | 3.91 | 4.32 | 3.41 | 3.8 | 2.62 | 4.51 | 0.854 | 1.64 | 3.09 | 4.61 | 0.763 | 4.83 | 1.36 | 3.96
2 | ACTATTAGTTGAGAAGAGGGCAACCGATAGGTTG | 0.199 | 0.323 | 0.0723 | -0.0222 | 0.248 | 0.44 | 0.56 | 0.246 | 0.12 | 0.365 | 0.072 | 0.463 | 1.02 | 0.853 | 0.882 | 0.779 | 0.445 | 0.623 | 1.19 | 1.32
3 | TTACCAAGGTGAGCTGAGGTGGTTGATCCAACTC | -0.284 | -0.505 | -0.878 | -0.761 | -1.22 | 0.275 | -0.0433 | 0.188 | -0.313 | 0.186 | 0.594 | 1.48 | -0.51 | -0.991 | -0.428 | 0.478 | -0.709 | 1.53 | -0.848 | 0.757
4 | CCTACCGGGCCATCAGGTCATTGATATCAACGTT | 1.4 | 1.26 | 1.91 | 1.66 | 0.209 | 1.93 | 0.875 | 1.59 | -0.00582 | 1.09 | 0.52 | 1.97 | -0.847 | -0.348 | 1.25 | 1.64 | 0.864 | 1.95 | 0.127 | 2.21
5 | GCTGCTAGGTCAGATTGGTCAGCTAACGGGTACG | 1.36 | 0.957 | -0.166 | 0.562 | -0.238 | 1.68 | 0.672 | 0.718 | -0.273 | 0.427 | 2.72 | 2.3 | -0.411 | -0.686 | 0.271 | 0.33 | -0.223 | 0.855 | -0.468 | 3.27
6 | CCTGCTAGGTCCATGGTCAGCTAAAGCAGCTCGC | -0.648 | -0.658 | -0.744 | -0.958 | -0.563 | -0.447 | -0.772 | -0.287 | -1.2 | -0.648 | -0.414 | -0.603 | -1.47 | -1.26 | -0.704 | -0.449 | -1 | -0.64 | -1.05 | 0.441
7 | CCTTACGGGTCACGAGGTTATGGCACGACGAGCG | 6.57 | 4.39 | 0.195 | 3.8 | 0.148 | 5.94 | 7.08 | 6.31 | 3.46 | 5.31 | 3.69 | 5.37 | 1.26 | 0.892 | 2.01 | 4.16 | 0.0957 | 5.67 | 0.689 | 4.51
